The values below come from PubChem BioAssay AID1671202 (University of Kansas High Throughput Screening Laboratory, 2021).

The campaign covered roughly 190,000 compounds. About 6,900 (3.6%) were called active. The full list was thinned out, with actives kept by preference. Unmarked numbers belong to inactive results. Cut-off read from the data, not from the text of the source: active = inhibition above about 50%; inactive = the rest.

Sequence of Huntingtin (Homo sapiens) (P42858 whole entry, looked up, stated change not applied): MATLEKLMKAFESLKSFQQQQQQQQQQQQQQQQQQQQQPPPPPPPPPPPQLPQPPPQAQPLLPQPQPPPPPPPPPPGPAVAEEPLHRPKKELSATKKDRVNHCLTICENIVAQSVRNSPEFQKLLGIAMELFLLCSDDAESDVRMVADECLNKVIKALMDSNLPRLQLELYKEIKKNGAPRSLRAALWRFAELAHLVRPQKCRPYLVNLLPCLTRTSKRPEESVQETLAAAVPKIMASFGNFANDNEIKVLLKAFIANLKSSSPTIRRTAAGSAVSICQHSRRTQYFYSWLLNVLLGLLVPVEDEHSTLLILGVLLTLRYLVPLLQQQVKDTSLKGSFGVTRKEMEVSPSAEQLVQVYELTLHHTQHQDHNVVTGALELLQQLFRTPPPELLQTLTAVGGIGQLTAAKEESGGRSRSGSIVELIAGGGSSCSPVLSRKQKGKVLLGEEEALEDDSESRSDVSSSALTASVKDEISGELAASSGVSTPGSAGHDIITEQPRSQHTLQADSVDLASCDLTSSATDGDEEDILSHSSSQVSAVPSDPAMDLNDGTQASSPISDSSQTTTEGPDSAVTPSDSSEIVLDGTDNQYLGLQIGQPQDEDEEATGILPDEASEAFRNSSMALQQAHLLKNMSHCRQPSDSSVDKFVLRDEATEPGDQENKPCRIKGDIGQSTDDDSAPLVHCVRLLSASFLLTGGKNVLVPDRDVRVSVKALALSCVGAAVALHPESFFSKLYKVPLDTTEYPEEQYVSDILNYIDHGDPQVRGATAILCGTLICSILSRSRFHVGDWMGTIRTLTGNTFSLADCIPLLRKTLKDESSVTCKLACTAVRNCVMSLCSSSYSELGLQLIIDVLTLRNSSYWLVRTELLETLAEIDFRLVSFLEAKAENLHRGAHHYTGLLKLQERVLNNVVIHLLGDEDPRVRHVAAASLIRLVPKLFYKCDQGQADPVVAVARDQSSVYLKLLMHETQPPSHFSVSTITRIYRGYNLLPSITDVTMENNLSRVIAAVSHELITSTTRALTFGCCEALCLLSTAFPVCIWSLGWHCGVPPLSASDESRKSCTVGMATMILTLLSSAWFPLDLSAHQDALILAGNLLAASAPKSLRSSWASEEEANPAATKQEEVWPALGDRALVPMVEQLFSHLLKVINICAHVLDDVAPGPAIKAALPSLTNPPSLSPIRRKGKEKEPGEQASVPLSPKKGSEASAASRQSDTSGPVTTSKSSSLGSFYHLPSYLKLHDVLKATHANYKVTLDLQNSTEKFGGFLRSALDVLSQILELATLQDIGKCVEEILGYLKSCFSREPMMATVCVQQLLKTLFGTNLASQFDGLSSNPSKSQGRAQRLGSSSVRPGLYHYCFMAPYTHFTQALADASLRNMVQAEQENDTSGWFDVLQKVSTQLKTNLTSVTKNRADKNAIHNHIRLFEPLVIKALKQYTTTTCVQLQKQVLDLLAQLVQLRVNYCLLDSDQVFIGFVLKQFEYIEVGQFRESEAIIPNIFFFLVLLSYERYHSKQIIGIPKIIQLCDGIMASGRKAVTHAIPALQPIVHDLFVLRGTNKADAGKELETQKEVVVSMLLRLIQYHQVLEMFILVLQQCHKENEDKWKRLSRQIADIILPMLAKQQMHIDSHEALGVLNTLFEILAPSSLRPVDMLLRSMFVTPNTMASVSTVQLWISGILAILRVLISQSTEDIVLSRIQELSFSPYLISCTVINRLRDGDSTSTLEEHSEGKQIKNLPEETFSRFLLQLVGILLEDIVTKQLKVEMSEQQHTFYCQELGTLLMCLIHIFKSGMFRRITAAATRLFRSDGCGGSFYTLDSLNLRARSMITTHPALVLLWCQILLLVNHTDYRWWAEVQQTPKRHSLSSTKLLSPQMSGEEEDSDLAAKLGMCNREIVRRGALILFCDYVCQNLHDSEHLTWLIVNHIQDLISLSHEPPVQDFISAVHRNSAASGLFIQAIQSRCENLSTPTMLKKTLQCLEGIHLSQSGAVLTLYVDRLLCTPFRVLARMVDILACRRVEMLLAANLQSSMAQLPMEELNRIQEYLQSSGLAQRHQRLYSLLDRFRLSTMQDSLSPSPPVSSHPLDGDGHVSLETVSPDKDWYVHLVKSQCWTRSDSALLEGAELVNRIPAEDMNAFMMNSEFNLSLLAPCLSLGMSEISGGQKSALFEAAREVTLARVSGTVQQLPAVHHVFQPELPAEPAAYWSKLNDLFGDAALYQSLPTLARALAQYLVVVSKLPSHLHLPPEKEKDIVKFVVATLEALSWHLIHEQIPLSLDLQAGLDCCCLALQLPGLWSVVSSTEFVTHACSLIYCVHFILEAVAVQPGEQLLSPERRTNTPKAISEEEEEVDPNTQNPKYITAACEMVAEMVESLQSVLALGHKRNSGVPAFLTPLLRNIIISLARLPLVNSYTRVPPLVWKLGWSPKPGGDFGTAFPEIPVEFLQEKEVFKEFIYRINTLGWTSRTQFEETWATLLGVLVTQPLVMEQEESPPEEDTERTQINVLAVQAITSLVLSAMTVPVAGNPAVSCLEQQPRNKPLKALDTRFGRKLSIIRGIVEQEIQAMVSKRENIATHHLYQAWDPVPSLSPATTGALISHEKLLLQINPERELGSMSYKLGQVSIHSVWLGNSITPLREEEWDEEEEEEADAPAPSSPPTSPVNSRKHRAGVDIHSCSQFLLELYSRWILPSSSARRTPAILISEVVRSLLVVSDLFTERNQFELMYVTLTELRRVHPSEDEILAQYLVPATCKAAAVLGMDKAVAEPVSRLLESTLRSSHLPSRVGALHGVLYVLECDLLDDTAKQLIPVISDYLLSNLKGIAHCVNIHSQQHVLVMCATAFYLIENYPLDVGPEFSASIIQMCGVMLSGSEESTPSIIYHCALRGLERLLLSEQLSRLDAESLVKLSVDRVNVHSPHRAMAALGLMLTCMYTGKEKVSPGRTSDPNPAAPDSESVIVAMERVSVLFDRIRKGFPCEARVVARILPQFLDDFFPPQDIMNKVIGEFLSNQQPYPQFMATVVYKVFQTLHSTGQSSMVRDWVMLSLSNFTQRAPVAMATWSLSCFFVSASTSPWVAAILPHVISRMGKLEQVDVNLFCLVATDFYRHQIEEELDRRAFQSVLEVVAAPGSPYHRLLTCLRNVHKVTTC

This assay addresses Huntingtin (Homo sapiens) (UniProt P42858). As to the kind of experiment: mutant huntingtin-calmodulin interaction inhibitors – biochemical, AlphaScreen, primary screen (AID 1671202).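 Note: 0% = both proteins with DMSO and 100% = one protein alone.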 The following applies: AlphaScreen His-mHTT/GST-CaM binding, luminescence; at 15 µM, stronger effect = higher value. A general note: In Alpha technology, singlet oxygen from a donor bead excites a nearby acceptor bead.
For the compound `CC(C)C1C(=O)N(Cc2cn(CCC3OCCO3)nn2)CCS(=O)(=O)N1Cc1ccc(-c2ccccc2C(F)(F)F)cc1` (stereo not given), the inhibition is 43.5%.
As to `CNC(=O)C1CCN(Cc2cc3ccccc3n2Cc2ccc(F)cc2)CC1`, the inhibition is 85.1% (active).
On to `CCn1cc(-c2ccc(C)cc2)cc1C(=O)NCc1cccnc1`, for which the inhibition was 46.7%.
Take `Cc1cccc2c(C(=O)N3CCOCC3)cc(-c3ccccc3)nc12`: the inhibition is 26.2%.
The value for `COCc1noc(C2CCCCN2CC(=O)NCc2cccs2)n1` (stereo not given) was 0.04%; that for `O=C(O)c1ccc(Nc2nc(-c3cccs3)cs2)cc1` was 46.2%; that for `COc1cc(Nc2ncc3c(n2)CCN(Cc2cc(OC)ccc2OC)C3)cc(OC)c1` was 76.3% (active).
The value for `COCc1cc(C)nc2sc(C(=O)N(c3ccccc3)c3ccccc3)c(N)c12` was -19%.
The value for `O=C(NCc1ccco1)Nc1c[nH]c2ccccc12` was 3%; that for `CC(=O)Nc1c(C)ccc(S(=O)(=O)N2CCCCC2)c1C` was 2.7%.
On to `COc1ccc(C(=O)C=Cc2ccc(C)cc2)c(OC(=O)c2ccco2)c1`, for which the inhibition is 17%.
In the case of `COc1cc(/C=C2/C(=O)N(c3ccc(Cl)c(Cl)c3)N=C2C)cc(Br)c1O`, the inhibition is 75% (active).
The value for `CC1CC(C)CN(S(=O)(=O)c2ccc(C(=O)Nc3nc(-c4ccccn4)cs3)cc2)C1` (stereo not given) was 17%; that for `COc1ccc(NC(=O)C2CCN(c3cnn(C)c(=O)c3)CC2)c(OC)c1` was 36.1%.
The value for `CCn1cnnc1C1CCCCN1C(=O)c1cnccn1` (stereo not given) was 0.74%; that for `O=C1CC(O)(C(F)(F)F)Oc2ccc(Cl)cc21` (stereo not given) was 0%; that for `COc1ccc(-c2cc3nc4c(c(=O)n3[nH]2)CN(C(=O)CSc2ccccc2)CC4)cc1` was 9.49%.
Consider `Cc1ccc(C(=O)NC2CCN(c3ccccc3C(=O)N(C)C(C)C)CC2)cc1`, for which the inhibition was 6.6%.
The value for `O=C(c1ccco1)N1CCN(c2ccc([N+](=O)[O-])cc2)CC1` was 0.2%.
The value for `COC(=O)c1ccc(Cl)cc1NC(=O)N1CCOc2ccccc21` was -2.93%; that for `CC(=O)c1ccc(NC(=O)CSc2ncc(-c3ccc(C)c(C)c3)o2)cc1` was 2.5%; that for `O=C(Nc1ccc2c(c1)OCO2)N1CCOc2ccccc21` was 7.08%.
The value for `c1ccc(-c2n[nH]c(C3CCCN(Cc4ccccn4)C3)n2)cc1` (stereo not given) was 100% (active).
Consider `Cn1cc(CCN2CCN(C(=O)c3ccc(C(F)(F)F)cc3)CC2)c2cccnc21`, for which the inhibition is 54.6% (active).
The value for `Cc1ccc(C(=O)Nc2cnc(N3CCCCC3)nc2)c(C)c1` was 9.7%.
With `CCC(C)NC(=O)c1cc2nc(-c3ccc(Cl)cc3)cc(C(F)(F)F)n2n1` (stereo not given), the inhibition is -6%.
The value for `CCOc1ccc(CN2C(=O)CCC2(C)C(=O)NC2CCCC(C)C2C)cc1` (stereo not given) was -9%; that for `COc1ccccc1C(=O)Nc1nc2n(n1)C(c1ccccc1)C=C(c1ccc(Cl)cc1)N2` (stereo not given) was 51% (active).
The value for `COc1ccc(C)cc1NC(=O)N1CCc2c(c(COCc3ccccc3F)nn2C)C1` was 33.8%.
The value for `COc1cc(/C=C2/C(=O)N(c3ccc(C(=O)O)cc3)N=C2C)ccc1O` was 13%; that for `CN(C)C(=O)c1cnn(-c2ccccc2)c1-n1cccc1` was 2.9%; that for `CC(=O)NC(c1ccccc1)c1ccc2cccnc2c1O` (stereo not given) was 100% (active).
For the compound `Cc1ccc(CNC(=O)N2CCCC(C)(C(=O)NCc3ccccc3)C2)cc1` (stereo not given), the inhibition is 0.08%.
The value for `COc1ccc2oc(=O)c(-c3nnc(Nc4ccc(C)cc4)s3)cc2c1` was 3%.
The value for `O=C(CSc1nnc(NC(=O)c2ccccc2F)s1)Nc1ccc(Br)cc1` was 1.2%; that for `O=C(c1cccs1)N1CCN(c2cc(-c3cccnc3)[nH]n2)CC1` was -4.79%; that for `Cc1ccc(C)c(NC(=O)N2CCc3c(c(COCc4cccc(F)c4)nn3C)C2)c1` was 23.8%.
The value for `Cc1nc(-c2ccccc2)oc1CC(=O)NCCN1CCCCCC1` was 100% (active).
Consider `CC(=O)Nc1cccnc1-c1ccc(C(=O)NCc2ccccc2)cc1`, for which the inhibition was -2.7%.
In the case of `CC(=O)c1cccc(NC(=O)/C(=C\c2ccc3c(c2)OCO3)NC(=O)c2ccccc2Cl)c1`, the inhibition is 7%.
`O=C1CS/C(=C(\C(Cl)=C(Cl)Cl)[N+](=O)[O-])N1c1ccc(Cl)cc1`: the inhibition is 33%.
The value for `CCCCOc1ccc(C(=O)Nc2nnc(-c3ccncc3)o2)cc1` was 40.2%.
Consider `CN1CCCN(C(=O)C2COC3(CCCCC3)N2C(=O)c2ccccc2)CC1` (stereo not given), for which the inhibition was 1.3%.
Regarding `Cc1ccc(C2NC(=O)c3c(sc4c3CCCC4)N2)cc1` (stereo not given), the inhibition is 5%.
The value for `CCC(c1ccccc1)c1nc(-c2ccc3nnn(C)c3c2)no1` (stereo not given) was -20.7%.
The value for `Cc1ccc2c(c1)-c1c(ssc1=Nc1ccc(Cl)cc1Cl)C(C)(C)N2` was 73.7% (active); that for `Cc1ccc(F)cc1NC(=O)Cn1c(=O)nc(N2CCCCC2)c2ccccc21` was 12.4%; that for `COc1ccc(-n2nc3cc(C)c(NC(=O)c4ccccc4F)cc3n2)cc1` was -3.4%.
The value for `NNc1nc2sc3c(c2c(=O)n1Cc1ccccc1)CCCC3` was 79.8% (active); that for `CC(C)c1ccc(OCC(=O)Nc2ccccc2[N+](=O)[O-])cc1` was 3.8%; that for `CCN(CC)S(=O)(=O)N1CCC(C(=O)NCc2cccnc2)CC1` was -11%.
As for `CCn1c(SCC(=O)Nc2ccc(Br)cc2)nnc1-c1cc(OC)cc(OC)c1`, the inhibition was 4.9%.
The value for `O=C(Cc1csc(NC(=O)c2ncccn2)n1)Nc1cccc2nsnc12` was 99.8% (active); that for `Clc1ccc2[nH]c3c(c2c1)CCCC3NCCOc1ccccc1` (stereo not given) was 100% (active).
The value for `O=C(c1cccc2[nH]cc(CN3CCCC3)c12)N1CCN(c2ccccc2)CC1` was 54.3% (active); that for `NS(=O)(=O)c1ccc(Nc2nc(-c3ccccc3)cs2)cc1` was 21%.
The value for `CN1CCC(CCNC(=O)c2ccc3[nH]c4c(c3c2)CN(C(=O)C2CCC2)CC4)CC1` was 4.82%; that for `COc1ccc(N2C(=O)C3N=NN(Cc4c(F)cccc4Cl)C3C2=O)cc1` (stereo not given) was -2.2%.
As for `Cc1cccc(-c2csc3c(=O)n(Cc4ccc(F)cc4)cnc23)c1`, the inhibition was -29.4%.
The value for `COc1ccc(C(=O)NCCc2ccc(S(N)(=O)=O)cc2)cc1OC` was 9.3%; that for `COc1cccc(/C=C2\SC(=N)N(c3ccc(F)cc3)C2=O)c1` was 3%.
The value for `C#CCOc1ccc(/C=C2\NC(=O)N(CC(=O)Nc3cccc(C)c3)C2=O)cc1OC` was 3%; that for `Cn1nc(C(=O)NCc2ccccc2)c2c1CCN(C(=O)c1cccc(F)c1)C2` was 64.8% (active); that for `COc1ccccc1C(=O)N1CCCC2(C1)Nc1cccnc1NC2=NCc1ccccc1` (stereo not given) was 1.03%.
The value for `CN(Cc1ccccc1)C(=O)c1ccc(N2CC3CC(C2)c2cccc(=O)n2C3)c([N+](=O)[O-])c1` (stereo not given) was 9%; that for `COc1ccc(C(=O)Oc2ccc3c(=O)c(Oc4ccccc4OC)coc3c2)cc1` was 0.8%.
Take `CC12C=CC(O1)C1C(=O)N(c3ccc(Cl)c(C(=O)O)c3)C(=O)C12` (stereo not given): the inhibition was -2%.
On to `COc1ccc(N2CCN(C(=O)CSCc3ccccc3)CC2)cc1`, for which the inhibition was 20.7%.
The value for `C[C@H]1[C@H](NC(=O)c2cccc(N(C)C)c2)CC[C@@]23CCCN2C(=O)CCC[C@@H]13` was -15.6%.
Take `COc1ccc(OC)c(-c2cc(C(=O)Nc3nc4c(s3)CCCC4)n(C)n2)c1`: the inhibition is 16.3%.
The value for `COc1ccc(NC(=O)C2=C(C)Nc3ncnn3C2c2cc(OC)c(OC)cc2OC)cc1` (stereo not given) was 0%.
In the case of `O=C(NCCC1=CCCCC1)C1CCCN(Cc2nc(-c3ccncc3)no2)C1` (stereo not given), the inhibition is -3.8%.
The value for `O=C(Nc1ccc2c(c1)OCCO2)N1CCCC1c1ccc(Cl)cc1` (stereo not given) was 10.2%; that for `CCOc1ccccc1CN1CCC(C(=O)N2CCN(Cc3ccccc3)CC2)CC1` was 2.9%; that for `Cc1c(C(=O)N2CCN(C)CC2)c(CC(C)C)nn1-c1ccc(Cl)c(Cl)c1` was 94.8% (active).
The value for `Cc1ccc(OCC(O)CNC2CCCCC2)cc1` (stereo not given) was -7.1%; that for `COC(=O)c1ccc(NC(=O)C(c2ccccc2)n2cccc2)cc1` (stereo not given) was 75.5% (active); that for `O=C(c1ccc(F)c(F)c1)N1CCN(c2nnc3ccccn23)CC1` was -6.3%.
Consider `CC1(C)c2ccccc2N(CCO)C12C=Cc1cc([N+](=O)[O-])ccc1O2` (stereo not given), for which the inhibition was 62% (active).
The value for `O=C(CSc1cccc2cccnc12)Nc1ccc(Br)cc1` was 3.8%; that for `O=C1CCN(Cc2ccc([N+](=O)[O-])cc2)CCN1[C@H](CO)Cc1ccccc1` was 6.4%; that for `Cc1ccc2c(c1)C(=O)NC1(CCN(C(=O)C3CCC3)CC1)N2` was 3.5%.
The value for `COc1ccccc1C1(CCNCc2ccc3c(c2)OCO3)CCOC(C)(C)C1` (stereo not given) was 3.46%; that for `Cc1cccc(N2CCC(C(=O)NCc3ccccc3F)C2=O)c1C` (stereo not given) was -0.6%; that for `COc1ccccc1N1CCN(C(=O)Cc2csc(Nc3nc(C)cc(C)n3)n2)CC1` was 65% (active).
For `CCCCS(=O)(=O)N1CCc2c(nc3cc(-c4ccccc4Cl)[nH]n3c2=O)C1`, the inhibition was 21.9%.
The value for `COc1ccc(-c2c(C)cc3oc(=O)cc(-c4ccccc4)c3c2C)cc1OC` was -2.2%.
The value for `N#C/C(=C\c1cn[nH]c1-c1cccs1)c1nc2ccccc2[nH]1` was 37%; that for `C[C@H]1CCC(=O)N([C@H](CSc2ccccc2)Cc2ccccc2)CC1` was -8.3%.
The value for `Cn1nc(COc2ccc(F)cc2)c2c1CCN(C(=O)Nc1ccc(F)cc1F)C2` was -2.73%.
Take `CN1CC=C2C(C#N)=C(N)C(C#N)(C#N)C(c3ccc(F)cc3)C2C1` (stereo not given): the inhibition is 6%.
The value for `Cc1cc(C)cc(NC(=O)NC2CCN(c3ccccc3)C2=O)c1` (stereo not given) was -6.4%; that for `CC(=O)N1CCc2cc(N3CC(C(=O)Nc4cccc(F)c4)CC3=O)ccc21` (stereo not given) was 90.3% (active); that for `COc1ccc(C2CC(c3cccc(F)c3)=NN2C(=O)CN2CCCCC2)cc1` (stereo not given) was 36.7%.
The value for `O=C(CSc1nccc(N2CCCCC2)n1)Nc1cc(C(F)(F)F)ccc1Cl` was -12.5%; that for `COC(=O)c1cccc(NC(=O)N2CCc3c(nc4cc(-c5ccccc5)[nH]n4c3=O)C2)c1` was 7.79%.
The value for `O=C(C1CCCC1)N1CCN(Cc2noc(-c3cccc4ccccc34)n2)CC1` was 19.3%.
Turning to `O=C(c1cccnc1)N1CCCC1c1nc(-c2cccc(C(F)(F)F)c2)no1` (stereo not given), the inhibition was 27.6%.
The value for `CC1C(=O)N(Cc2cn(CC3CCCCC3)nn2)CCS(=O)(=O)N1Cc1ccc(-c2cccc(N(C)C)c2)cc1` (stereo not given) was 65.9% (active).
The value for `COc1ccc(-c2c(-c3ccc(OC)cc3O)nc(C)nc2C(F)(F)F)cc1` was -2.9%.
The value for `Cc1ccc(Cl)cc1NC(=O)N1CC=C(c2cn(C)c3ncccc23)CC1` was 19.5%.
As for `CCOc1cc(/C=C2\C(=O)NC(=O)N(c3ccc(Br)cc3)C2=O)ccc1O`, the inhibition is 5%.
Take `O=[N+]([O-])c1cc(S(=O)(=O)CCCN2CCOCC2)ccc1F`: the inhibition was 97% (active).
The value for `COc1cccc(CCC(=O)N2CCCN(c3ncccc3-c3nc(C4CC4)no3)CC2)c1` was -31.2%.
The value for `N#CC1=C(N)N2CCN3C(N)=C(C#N)C1(c1ccccc1)C23c1ccccc1` (stereo not given) was 21%.

Usually inhibition stands for the drop in the measured response relative to a control, in per cent.
